Compound activity as filed in PubChem.
ERp5 inh: inhibitors of ERp5-driven insulin aggregation, primary screen, biochemical, turbidity, absorbance 650 nm, single point; AID 651711, 2012; inhibition, % at 9.99 µM; 90 min; 0.05% of 350,000 active;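 active = mean replicate inhibition above about 25%, with every replicate also reaching it, limit read from the data, passing the limit was not always enough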
CaV13 ICDI inh: Disruptors of the CACNA1D IQ motif to Ca2+-dependent inactivation inhibitor domain association, primary screening, Förster resonance energy transfer in intact living …. 0.098% of 340,000 active. inhibition, % at 12.3 µM. AID 743397. HEK cells, CFP/YFP FRET ICDI-IQ, plate reader, 10 min; percent FRET-ratio fall versus neutral wells;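 active = mean replicate inhibition of at least 30% and at least 1% of replicates passing that level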;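 note: 0% = median of the neutral control wells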
ERAP1 HTS inh: human ERAP1 aminopeptidase inhibitors, primary screen, biochemical, single point, plate reader; inhibition, % at 10.7 µM; 0.15% of 340,000 active; recombinant ERAP1, Leu-AMC fluorescence, 60 min; Endoplasmic reticulum aminopeptidase 1 (Homo sapiens), Q9NZ08;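 active = mean replicate inhibition of at least 30%, or all replicates individually reaching that 30% level; inactive = mean below 30% and not every replicate reaching it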;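 note: 0% = neutral control wells and 100% = L-leucinethiol positive control wells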
PDI turbidity: inhibitors of human PDI, primary screen, biochemical, turbidity, single point, plate reader. inhibition, % at 10 µM. PDI insulin aggregation turbidity, A650, 90 min. 0.052% of 350,000 active. AID 588391, 2011. Protein disulfide-isomerase (Homo sapiens), P07237;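 active = mean inhibition across replicates of 30% or more, whatever share of single replicates reach that level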
Target sequence (P07237 whole entry, looked up): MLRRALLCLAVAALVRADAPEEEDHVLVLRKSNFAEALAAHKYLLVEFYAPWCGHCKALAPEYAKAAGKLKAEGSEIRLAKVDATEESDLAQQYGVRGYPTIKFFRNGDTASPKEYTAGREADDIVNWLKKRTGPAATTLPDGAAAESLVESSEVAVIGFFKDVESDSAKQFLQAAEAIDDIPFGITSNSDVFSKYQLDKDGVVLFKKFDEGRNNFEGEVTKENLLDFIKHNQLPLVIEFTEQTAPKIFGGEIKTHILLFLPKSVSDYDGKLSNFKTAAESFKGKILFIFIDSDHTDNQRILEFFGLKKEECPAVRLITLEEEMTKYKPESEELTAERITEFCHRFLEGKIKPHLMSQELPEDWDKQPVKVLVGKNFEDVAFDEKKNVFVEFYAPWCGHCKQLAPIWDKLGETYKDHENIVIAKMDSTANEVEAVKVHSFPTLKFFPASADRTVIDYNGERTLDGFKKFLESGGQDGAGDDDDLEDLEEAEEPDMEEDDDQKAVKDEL
PGC1a acetyl inh: inhibitors of PGC1a acetylation signal, primary screen, cell-based, U2OS, AlphaScreen, inhibitor mode. AlphaScreen anti-acetyl-lysine; with virally co-expressed GCN5 acetyltransferase. inhibition, % at 15.6 µM. 0.17% of 350,000 active;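 active = every replicate shows inhibition of at least 40%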;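 note: 0% = neutral control wells and 100% = positive control wells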
PglD inh: C. jejuni PglD acetyltransferase inhibitors, primary screen, biochemical, DTNB colorimetric, single point | inhibition, % at 12.5 µM | purified PglD enzyme, DTNB colorimetric CoA detection | UDP-N-acetylbacillosamine N-acetyltransferase PglD (Campylobacter jejuni) | 0.098% of 360,000 active; in the data active = inhibition above about 16%, passing the limit was not always enough
PglD confirm: PglD acetyltransferase inhibitors, confirmation, biochemical, DTNB absorbance, single point, cherry-picked samples; 320 tested, under 10 active; Purified C. jejuni PglD, DTNB absorbance 412 nm; shares compounds with PglD inh; inhibition, % at 20 µM;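 active = mean inhibition across replicates of at least 20% with every single replicate also at 20% or more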;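 note: initial rate of CoA release by acetyl transfer from AcCoA to the UDP-4-amino sugar; 0% = median of neutral control wells and 100% = median of positive control wells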
An asterisk follows results filed as active; x = not tested or not shown. Shown are actives, neighbours in structure and some others; about 0.46% of the full set was active somewhere.

SMILES | ERp5 inh | CaV13 ICDI inh | ERAP1 HTS inh | PDI turbidity | PGC1a acetyl inh | PglD inh | PglD confirm
Cc1ccc(COC(=O)c2nn(-c3ccccc3)nc2N)cc1 | 0 | -20 | 6 | 4 | 5 | 0 | x
COc1ccc(N=Nc2ccc(CO)cc2)cc1 | -1 | -4 | 6 | -5 | 3 | 45* | 1
O=C(NCCc1ccc(Cl)cc1)C1CCN(S(=O)(=O)c2cccs2)CC1 | x | -5 | x | -4 | -41 | 21* | 0
CC(C)n1nc(Cc2cccc3ccccc23)c(C#N)c1N | 4 | -6 | 1 | 2 | x | 89* | -5
COc1cnc(-c2cccc(C(F)(F)F)c2)c(NC(=O)c2cc3ccccc3s2)n1 | -4 | -4 | 4 | -2 | -1 | 30* | 2
Clc1ccc2c(c1)-c1ccccc1C1=NCCN12 | 5 | -2 | -3 | -63 | x | x | x
C[C@@H]1CN([C@@H](C)CO)C(=O)CCCn2cc(nn2)CO[C@H]1CN(C)Cc1ccc(-c2ccccc2)cc1 | 3 | x | -2 | x | 3 | 0 | x
CC(=O)c1ccc(N2CCN(CCC#N)CC2)c(F)c1 | x | x | x | 4 | -7 | 26* | 1
O=C(NCc1cccc(Cl)c1)c1ccc(-n2cncn2)c2ccoc12 | 4 | -7 | -4 | 1 | 16 | 22* | -3
Cn1cnc(S(=O)(=O)N2C[C@H](O)COC[C@H]3O[C@@H](CC(=O)NC4Cc5ccccc5C4)CC[C@@H]32)c1 | -1 | x | -3 | x | 6 | -1 | x
COc1ccccc1CNC(=O)C[C@H]1C[C@H]2c3cc(NC(=O)C4CCC4)ccc3O[C@H]2[C@H](CO)O1 | -6 | x | 0 | x | 5 | 1 | x
C=C(C)C(=O)Nc1cccc(C2=NOC3(C2)C[C@@H](C(N)=O)N(C(=O)C2(C)CC2)C3)c1 (stereo not given in full) | x | -6 | x | 7 | 13 | 23* | 2
CCc1nc(SCC(=O)c2ccc3c(c2)OCCO3)c2ccccc2n1 | x | -5 | x | -2 | -11 | 10 | x
Cc1ccc2cc(C3CC(c4ccco4)=NN3C(=O)CCCC(=O)O)c(Cl)nc2c1 (stereo not given) | -1 | 14 | -4 | 3 | 3 | 34* | 2
CCCCN(C(=O)c1ccco1)c1c(N)n(CCC)c(=O)[nH]c1=O | 2 | -15 | 2 | -3 | x | -3 | x
COc1ccc(NC(=O)N(C)C[C@H]2Oc3ccc(NS(=O)(=O)c4ccc(OC)cc4)cc3CC(=O)N([C@H](C)CO)C[C@H]2C)cc1 | 3 | x | 2 | x | -13 | 2 | x
Cn1nc([N+](=O)[O-])nc1N1CCOCC1 | x | -5 | x | 15 | 8 | 21* | 1
CC(C)(C)c1ccc(C(=O)NNc2cc(N3CCOCC3)nc(N3CCOCC3)n2)cc1 | -2 | 0 | -4 | 1 | x | x | x
O=C(NCc1cccnc1)C1CC(c2cccc(Br)c2)=NO1 (stereo not given) | 11 | -20 | x | 0 | -11 | 23* | -5
O=C(C[C@H]1C[C@H]2c3cc(NC(=O)c4ccc5c(c4)OCO5)ccc3O[C@H]2[C@H](CO)O1)NC1CCCCC1 | -3 | x | -4 | x | -7 | 0 | x
CC(C)NC(=O)N(C)C[C@H]1OCCCC[C@@H](C)Oc2ccc(NC(=O)c3ccccc3)cc2C(=O)N([C@@H](C)CO)C[C@@H]1C | 1 | x | 2 | x | 9 | 7 | x
C[C@@H]1CN([C@@H](C)CO)C(=O)c2cc(C#CC3CCCCC3)cnc2O[C@@H]1CN(C)C(=O)Nc1ccccc1 | -1 | x | x | x | 1 | 0 | x
Cn1nnnc1SCC(=O)Nc1cc(S(=O)(=O)N2CCCC2)ccc1Cl | -2 | -6 | -3 | 14 | 0 | x | x
COC(=O)c1c2oc(c1C(=O)OC)C(=O)N[C@H](Cc1ccccc1)Cn1cc(nn1)[C@@H](Cc1ccccc1)NC(=O)N[C@@H](CO)CC2 | 0 | x | 2 | x | x | 3 | x
O=C(CSc1nnc(-c2ccncc2)n1Cc1ccccc1)Nc1nccs1 | x | -4 | x | 5 | -36 | 48* | 2
SMILES | ERp5 inh | CaV13 ICDI inh | ERAP1 HTS inh | PDI turbidity | PGC1a acetyl inh | PglD inh | PglD confirm
COc1ccccc1C=NN1CCCCCC1 | 3 | -10 | -3 | -5 | -4 | -7 | x
Cc1noc(C)c1S(=O)(=O)Nc1ccc2c(c1)C(=O)N([C@@H](C)CO)C[C@H](C)[C@H](CN(C)C(=O)Nc1ccccc1)OCCCC[C@H](C)O2 | 0 | x | 2 | x | -2 | 9 | x
O=C1CSC(c2ccccc2)N1c1cccc(Cl)c1 (stereo not given) | 2 | x | 0 | x | 0 | 0 | x
C=C1C(=O)[C@]23C[C@H]1CC[C@H]2[C@]1(C)[C@@H](OC(C)=O)CC[C@@](C)(C(=O)O)[C@H]1C[C@@H]3O | 4 | -7 | x | x | 15 | 0 | x
CCOC(=O)C1CCCN(CCC(=O)Nc2ccc(Br)c(C)c2)C1 (stereo not given) | -1 | -3 | -4 | 5 | -3 | 71* | 0
COc1ccc(-n2nnnc2CNC(=O)C2CC(=O)N(c3ccc(F)cc3)C2)cc1 (stereo not given) | 3 | -5 | 12 | 2 | -23 | -5 | x
Nc1n[nH]c(-c2ccccc2)c1-c1ccccc1 | -14 | -8 | 1 | -6 | 1 | 33* | -3
C=CCn1c(-c2ccccc2)cc(SC)c(C#N)c1=O | 1 | -4 | 5 | 3 | x | -1 | x
C[C@H](NC(N)=O)C(=O)Nc1ccc2c(c1)OCO2 | -3 | -7 | x | -22 | 7 | 22* | 3
O=S(=O)(NC1CCN(Cc2ccccc2)CC1)c1ccc(F)c(F)c1 | 8 | -6 | -2 | 5 | 9 | 22* | 3
CC1=CCC2C(=O)N(c3cccc(C(=O)Nc4ccc(Cl)cc4)c3)C(=O)C2C1 (stereo not given) | 10 | x | 1 | -6 | -6 | 0 | x
Cn1c(CC(=O)Nc2ccccc2Cl)nnc1SCC(=O)Nc1nncs1 | 1 | -4 | 2 | 5 | 2 | 26* | 13
Cc1cccn2c(=O)c3cc(C(=O)NCc4ccccc4)c(=N)n(CCCN4CCOCC4)c3nc12 | 0 | 20 | -54 | -6 | 4 | -10 | x
FC(F)(F)c1ccncc1-c1nnc(C2CCCCC2)o1 | 2 | -5 | x | -9 | x | 22* | 0
C#CC1CCCCC1NC(=O)Nc1cnccc1C(F)(F)F (stereo not given) | -1 | -4 | x | 1 | x | 20* | -2
